This passage reports PBM binding z-score results from the supplement of paper PMC6555819.

What all share (assay): PBM binding z-score (relative to random genomic background probes); higher = stronger binding; sequences stand for … in GC…GCGATTGACAGCGTAGAATGAAGG
Assay [1] has as its system RARb homodimer (NR concentration 270 nM). The gist of the method:
(§1)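 On custom Agilent 4×180K arrays, double-stranded probes with 34-nt variable regions carried direct-repeat seeds, single-nucleotide variants, half-site ablations or random human genomic background. Ligand-free nuclear receptor dimers were applied for 1 h, and binding was read with antibodies against each partner (one per run). Binding z-scores come from regression-normalized fluorescence, with the random background probes as reference.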

Assay [2] deals with RARg:RXRa (NR concentration 270 nM, RXRa partner concentration 90 nM). In outline: as §1
In assay [3] the test system is RARg homodimer (NR concentration 270 nM). In outline: as §1
Assay [4] relates to RXRa DBDmut IVT, anti-RXR (DBD mutation: RXRa K156A/R161A, NR concentration 90 nM). The gist of the method:
as §1

Assay [5] relates to RXRa homodimer (NR concentration 180 nM). In outline: as §1
For assay [6], the system named is THRa:RXRa (NR concentration 90 nM, RXRa partner concentration 90 nM). The gist of the method: as §1
Assay [7] has as its system THRa homodimer (NR concentration 90 nM). In outline:
as §1

The subject of assay [8] is VDR homodimer (NR concentration 270 nM). In outline:
as §1

CCGAGTAGGTTACGAGGGGGCATCCAGTGCGAAT: the PBM binding z-score turned out to be 2.11 in assay [1]; 2.95 in assay [2]; 2.31 in assay [3]; 0.736 in assay [4]; 2.02 in assay [5]; 3.7 in assay [6]. Besides, the figures for the PBM binding z-score in assay [7] and in assay [8] were 0.756 and 2.87, respectively.
On to AGTCAAAGTTCAGCACGAGGTAACGTAAAGCACG, for which the PBM binding z-score in assay [1] stood at 3.59; in assay [2], 5.19; in assay [3], 5.78; in assay [4], 3.52; in assay [5], 3.51; in assay [6] it was 3.78. Also, the PBM binding z-score was determined as 1.13 in assay [7] and 2.3 in assay [8].
On to CGTCTAAGGTCAAGGTCAGTGAAAGAGACTCGAA, for which the PBM binding z-score was determined as 5.28 in assay [1]; 7.24 in assay [2]; 8.01 in assay [3]; 4.05 in assay [4]; 7.32 in assay [5]; 4.53 in assay [6]. In addition, the values for the PBM binding z-score in assay [7] and in assay [8] were 4.38 and 3.2, respectively.
With CTATGTCGGTTAAGGGGGTCATTCAGTTTGAAAG, the PBM binding z-score is 4.04 in assay [1]; 4.91 in assay [2]; 4.15 in assay [3]; 2.98 in assay [4]; 5.04 in assay [5]; 3.9 in assay [6]. Also, the PBM binding z-score was found to be 3.17 in assay [7] and 6.54 in assay [8].
For ACTAGTTGTTCAGCTGAGGTCACACACAATTCGG, the PBM binding z-score in assay [1] came to 4.34; in assay [2], 3.72; in assay [3] it was 3.35; in assay [4], 1.54; in assay [5] it was 4.16; in assay [6], 4.65. Besides, the PBM binding z-score in assay [7] was 5.2; in assay [8], 2.84.
As to ACTTACGGGTCAACGGGGTTATAGCACGCGTATA, the PBM binding z-score in assay [1] is 3.81; in assay [2] it was 5.9; in assay [3] it was 5.07; in assay [4], 2.6; in assay [5], 6.78; in assay [6], 4.23. The results for the PBM binding z-score in assay [7] and in assay [8] were 1.08 and 3.81, respectively.
For ATATGAAGGTTAGGGTCATTCAGAAAGTAGGGAA, the PBM binding z-score in assay [1] was determined as 3.58; in assay [2], 4.37; in assay [3], 3.36; in assay [4], 2.29; in assay [5], 5.38; in assay [6], 4. The PBM binding z-score in assay [7] amounted to 3.15; in assay [8], 4.12.
TAGCCTAGGTCATTCAGGGGCCAGAATAGAAAGC: the PBM binding z-score came to 3.56 in assay [1]; 5.97 in assay [2]; 4.58 in assay [3]; 2.09 in assay [4]; 3.18 in assay [5]; 3.54 in assay [6]. In addition, the PBM binding z-score in assay [7] turned out to be 0.459; in assay [8], 1.19.
On to TAGAGTAGGTTACGGGGGCATTCAGGGATGAAGA, for which the PBM binding z-score in assay [1] is 2.5; in assay [2] it was 3.43; in assay [3], 2.77; in assay [4], 2.08; in assay [5] it was 3.21; in assay [6] it was 3.99. Moreover, the PBM binding z-score in assay [7] turned out to be 1.75; in assay [8], 3.81.
Turning to TCTGCTAGGTCAACGATGGTCAGCGAATCTGCTA, the PBM binding z-score stood at 3.42 in assay [1]; 4.03 in assay [2]; 4.75 in assay [3]; 0.927 in assay [4]; 2.57 in assay [5]; 3.15 in assay [6]. The PBM binding z-score in assay [7] was 0.707; in assay [8] it was -0.22.
Regarding TCATATAGGTTAAAGGTGAAAGTCGGTGTGGTAA, the PBM binding z-score in assay [1] came to 2.56; in assay [2], 3.92; in assay [3], 1.76; in assay [4], 1.94; in assay [5], 5.99; in assay [6] it was 2.62. Further, the PBM binding z-score in assay [7] is 0.942; in assay [8], 0.81.
Consider CCGAGTAGGTCACGAGGGGGCATTCAGTGCGAAT, for which the PBM binding z-score in assay [1] came out at 4.35; in assay [2] it was 6.3; in assay [3], 6.32; in assay [4], 2.29; in assay [5], 5.11; in assay [6], 4.54. Besides, the PBM binding z-score in assay [7] came out at 0.959; in assay [8], 3.61.
As for CTATATAGGTTAAGGGGGTCATTCAGTTTGAAAG, the PBM binding z-score in assay [1] is 3.8; in assay [2] it was 5.72; in assay [3], 4.34; in assay [4], 2.61; in assay [5], 6.69; in assay [6], 4.18. Also, the PBM binding z-score was 1.99 in assay [7] and 6.17 in assay [8].
On to CTAACTAGGTCAAAGGACAGTGAAAGGCGACGTA, for which the PBM binding z-score in assay [1] was determined as 3.08; in assay [2] it was 4.05; in assay [3], 4.84; in assay [4] it was 1.68; in assay [5], 2.97; in assay [6] it was 2.58. Also, the PBM binding z-score is 0.419 in assay [7] and 0.409 in assay [8].
Regarding CGAAATAGGTCACCAGGACAGTGAAGAGGTTGGA, the PBM binding z-score in assay [1] worked out at 3.91; in assay [2], 5.54; in assay [3] it was 5.96; in assay [4], 0.868; in assay [5], 5.18; in assay [6] it was 3.12. Moreover, the values for the PBM binding z-score in assay [7] and in assay [8] were 0.942 and 0.687, respectively.
